Results reported in PubChem BioAssay (EPA / NIEHS).
Records with an inconclusive call do not appear. Calls of active or inactive are those of the source. The calls were made as follows, unless noted: active = hit-call score of the fitted dose curve at least 0.9, where 1 is the maximum; inconclusive = response in the unintended direction; inactive = score below 0.9.

What was measured:
[1] = TOX21_p53_BLA_p2_viability: Viability Assessment in the Tox21 HCT-116 p53 Agonism Beta-lactamase Assay, Phase 2 (AID 2283591);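 also: compound exposure lasted 16 h at 37 °C; actives lower the ATP signal meaning cytotoxicity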
Summary of the method: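 Cytotoxicity readout: CellTiter-Glo ATP luminescence, 30 min at room temperature, after the beta-lactamase read. Cells were HCT116 exposed 16 h at 37C to compounds pin-transferred at 217-fold dilution from DMSO stocks.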

[2] = target: Cellular tumor antigen p53 (Homo sapiens) (UniProt P04637); experiment: TOX21_p53_BLA_p2_ratio: Tox21 HCT-116 p53 Agonism Beta-lactamase Assay, Ratio, Phase 2 (AID 2283592)
Summary of the method: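 DMSO-normalized, positive-direction endpoint derived from the 460 nm/530 nm FRET ratio in HCT116 p53 beta-lactamase reporter cells exposed 16 h at 37C and loaded with CCF4-AM for 2 h.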

[3] = TOX21_p53_BLA_p3_viability: Viability Assessment in the Tox21 HCT-116 p53 Agonism Beta-lactamase Assay, Phase 3 (AID 2283593);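 also: cells exposed to compound for 16 h before reading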
Summary of the method: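 Cellular ATP was quantified by CellTiter-Glo luminescence, read after 30 min at room temperature. Beforehand, HCT116 cells (4000/well) received compound 5 h post-seeding, 217-fold diluted from DMSO, then incubated 16 h at 37C.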

[4] = target: Cellular tumor antigen p53 (Homo sapiens) (UniProt P04637); experiment: TOX21_p53_BLA_p3_ratio: Tox21 HCT-116 p53 Agonism Beta-lactamase Assay, Ratio, Phase 3 (AID 2283596)
Summary of the method: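 Cells were seeded at 4000/well, rested 5 h at 37C, then dosed with DMSO compound solutions (217-fold dilution) for 16 h. CCF4-AM substrate was loaded for 2 h at room temperature, and the 460/530 nm emission ratio was fitted for gain of signal versus DMSO.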

[5] = TOX21_p53_BLA_p4_viability: Viability Assessment in the Tox21 HCT-116 p53 Agonism Beta-lactamase Assay, Phase 4 (AID 2283597);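 also: hits lower the luminescence signal meaning cytotoxicity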
Summary of the method: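 In this multiplexed secondary endpoint, HCT116 cells (4000 per well, compound at 5 h, 16 h treatment) received CellTiter-Glo after the beta-lactamase read. Luminescence after 30 min RT reflects ATP, and falling signal marks cytotoxicity.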

[6] = TOX21_p53_BLA_p5_viability: Viability Assessment in the Tox21 HCT-116 p53 Agonism Beta-lactamase Assay, Phase 5 (AID 2283600)
Summary of the method: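 Here cell health was gauged by ATP levels in wells holding 4000 cells, each treated 16 h with DMSO-delivered compounds at 217-fold dilution; reduced luminescence marked toxicity.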

[7] = target: Cellular tumor antigen p53 (Homo sapiens) (UniProt P04637); experiment: TOX21_p53_BLA_p4_ratio: Tox21 HCT-116 p53 Agonism Beta-lactamase Assay, Ratio, Phase 4 (AID 2283601)
Summary of the method: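 Signal is the blue/green (460nm/530nm) ratio of cleaved versus uncleaved CCF4-AM substrate, read after 2 h substrate loading. Cells were HCT116 carrying the p53-responsive beta-lactamase reporter, dosed 16 h at 37C, 5% CO2; CellTiter-Glo measured in parallel.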

[8] = CCTE_Harrill_HTTr_Viability_MCF7: CCTE's 6-hour Cell Viability Assessment for the High-Throughput Transcriptomics (HTTr) Platform, in MCF-7 cells cultured in DMEM + 10% fetal bovine serum, Harrill Lab (AID 2284010; active = hit-call score of the fitted dose curve at least 0.9, where 1 is the maximum; inactive = score below 0.9)
Summary of the method: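 Read-out is propidium iodide gain of signal by high-content imaging, reflecting membrane integrity loss. Measurements are taken 6 h after dosing, eight concentrations per chemical, with DMSO serving as baseline for bidirectional curve fitting.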

[9] = CCTE_Harrill_HTTr_Apoptosis_MCF7: CCTE's 6-hour Apoptosis Assessment for the High-Throughput Transcriptomics (HTTr) Platform, in MCF-7 cells cultured in DMEM + 10% fetal bovine serum, Harrill Lab (AID 2284011; active = hit-call score of the fitted dose curve at least 0.9, where 1 is the maximum; inactive = score below 0.9)
Summary of the method: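 Apoptosis in MCF-7 cells grown in DMEM with 10% fetal bovine serum was scored after a six hour exposure by high content imaging of caspase-3/7 activation (CellEvent Caspase 3/7 Green), with DMSO serving as negative control and baseline.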

[10] = CCTE_Harrill_HTTr_CellCount_MCF7: CCTE's Cell Proliferation Assessment for the High-Throughput Transcriptomics (HTTr) Platform, Harrill Lab (AID 2284012);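 also: cells exposed to compound for six hours; intended direction is loss of nuclei count meaning fewer cells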
Summary of the method: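 Cell count served as viability reporter: loss of Hoechst-stained nuclei, counted by high content imaging, marks decreased growth or survival. Exposure was 6 h in MCF-7 cells across eight concentrations, with DMSO as baseline.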

[11] = target: Thyroid hormone receptor alpha (Rattus norvegicus) + Thyroid hormone receptor beta (Rattus norvegicus) (UniProt P18113+P63059); experiment: TOX21_TR_LUC_GH3_Antagonist_Followup: Tox21 GH3 Thyroid Hormone Receptor Antagonism Luciferase Follow-Up Assay (AID 2283942)
Summary of the method: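 Loss of T3-driven (1.0 nM final) reporter activity in GH3 cells was read by ONE-Glo luminescence after 24 h incubation at 37C; 15-point compound series spanned 92 uM to 5nM final, 1,500 cells/well.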

THRB (gene 7068) = THRB (gene 7068) (UniProt P10828); experiment: TOX21_TRB_BLA_Antagonist_Followup_ratio: Tox21 Thyroid Hormone Receptor beta Antagonism Beta-lactamase (BLA) Follow-Up Assay, Ratio (AID 2283958)
Summary of the method: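 Cells were plated and allowed to attach for 5 h, then dosed with compounds in DMSO at 11 concentrations for 18 h at 37C. Beta-lactamase reporter activity was measured via CCF4-AM FRET as the 460:530 nm ratio.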

[12] = TOX21_TRB_BLA_Antagonist_Followup_viability: Viability Assessment in the Tox21 Thyroid Hormone Receptor beta Antagonism Beta-lactamase (BLA) Follow-Up Assay (AID 2283961)
Summary of the method: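 In the same wells as the reporter read, cell health was gauged by CellTiter-Glo ATP luminescence, with signal loss indicating reduced viability. Cells had been exposed to test compounds for 18 h.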

[13] = target: Retinoic acid receptor RXR-alpha (Homo sapiens) (UniProt P19793); experiment: TOX21_TR_RXR_BLA_Antagonist_Followup_ratio: Tox21 Thyroid Hormone Receptor beta Retinoid X Receptor alpha (RXRa) Antagonism Beta-lactamase (BLA) Follow-Up Assay, Ratio (AID 2283972)
Summary of the method: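 Compounds were tested in triplicate at 11 concentrations on RXRa-bla HEK293T cells for 16 h. Substrate cleavage ratio, normalized to DMSO, gave the endpoint.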

[14] = target: Cellular tumor antigen p53 (Homo sapiens) (UniProt P04637); experiment: TOX21_p53_BLA_p5_ratio: Tox21 HCT-116 p53 Agonism Beta-lactamase Assay, Ratio, Phase 5 (AID 2283599)
Summary of the method: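 Beta-lactamase reporter ratio (blue 460 nm over green 530 nm, 405 nm excitation) after 2 h CCF4-AM loading, in HCT-116 cells exposed 16 h at 37 C to compounds pinned at 217-fold dilution. Increases relative to DMSO baseline scored.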

Measured: AC50

Chain of Cellular tumor antigen p53 (Homo sapiens) (P04637 whole entry, looked up): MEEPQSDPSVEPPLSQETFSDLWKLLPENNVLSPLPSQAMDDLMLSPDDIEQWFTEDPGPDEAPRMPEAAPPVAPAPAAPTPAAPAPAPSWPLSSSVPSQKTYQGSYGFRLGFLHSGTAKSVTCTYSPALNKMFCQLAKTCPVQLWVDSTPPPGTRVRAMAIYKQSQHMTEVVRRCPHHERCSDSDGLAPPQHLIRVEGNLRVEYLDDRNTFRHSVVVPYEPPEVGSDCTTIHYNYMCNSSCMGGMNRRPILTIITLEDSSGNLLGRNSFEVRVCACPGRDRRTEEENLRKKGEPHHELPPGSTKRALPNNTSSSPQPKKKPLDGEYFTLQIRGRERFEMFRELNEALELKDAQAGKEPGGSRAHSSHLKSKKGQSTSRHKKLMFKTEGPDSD
Chain of THRB (gene 7068) (P10828 whole entry, looked up): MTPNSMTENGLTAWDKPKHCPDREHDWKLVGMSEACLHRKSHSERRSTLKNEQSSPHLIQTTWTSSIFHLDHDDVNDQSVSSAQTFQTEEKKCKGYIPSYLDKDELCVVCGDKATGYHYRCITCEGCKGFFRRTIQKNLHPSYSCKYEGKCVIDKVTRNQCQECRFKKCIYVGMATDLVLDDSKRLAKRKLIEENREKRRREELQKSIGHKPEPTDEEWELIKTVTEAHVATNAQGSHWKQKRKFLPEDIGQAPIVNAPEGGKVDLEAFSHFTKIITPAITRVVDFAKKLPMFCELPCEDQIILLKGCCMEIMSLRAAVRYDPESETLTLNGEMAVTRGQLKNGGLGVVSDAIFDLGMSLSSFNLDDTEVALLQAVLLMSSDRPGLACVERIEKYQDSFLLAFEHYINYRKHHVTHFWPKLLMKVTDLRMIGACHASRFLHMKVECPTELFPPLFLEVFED
Chain of Retinoic acid receptor RXR-alpha (Homo sapiens) (P19793 whole entry, looked up): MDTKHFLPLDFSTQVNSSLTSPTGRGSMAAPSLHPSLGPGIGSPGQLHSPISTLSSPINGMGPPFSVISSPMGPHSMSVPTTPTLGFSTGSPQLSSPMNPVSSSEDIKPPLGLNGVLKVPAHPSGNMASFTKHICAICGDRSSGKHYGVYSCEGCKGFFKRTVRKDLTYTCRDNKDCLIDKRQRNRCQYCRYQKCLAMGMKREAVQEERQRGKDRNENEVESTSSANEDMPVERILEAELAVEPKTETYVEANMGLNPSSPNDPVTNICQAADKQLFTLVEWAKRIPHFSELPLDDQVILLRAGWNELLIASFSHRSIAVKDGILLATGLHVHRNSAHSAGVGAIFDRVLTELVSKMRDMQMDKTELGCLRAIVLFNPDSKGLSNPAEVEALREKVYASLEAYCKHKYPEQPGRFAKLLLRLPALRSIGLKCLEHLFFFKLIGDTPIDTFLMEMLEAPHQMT

CCn1cc(C(=O)O)c(=O)c2cc3c(cc21)OCO3
not listed: [11] | THRB (gene 7068) | [12] | [13] | [14]
inactive: all other assays above

CC(C)(C)C(=O)OCOC(=O)C1N2C(=O)CC2S(=O)(=O)C1(C)C (stereo not given)
inactive: [1] | [2] | [3] | [4] | [5] | [7]

Oc1c(I)cc(I)c2cccnc12
active: [1] 10.6 µM | [3] 9.75 µM | [5] 23 µM
not listed: [8] | [9] | [10] | [14]
inactive: all other assays above

Cc1occc1SSc1ccoc1C
inactive: [1] | [2] | [3] | [4] | [14] | [6]

CCCNC(C)C(=O)Nc1ccccc1C (stereo not given)
inactive: [1] | [2] | [3] | [4] | [14]

CC(C)(C)NCC(O)CSc1nc(-c2ccc(C(N)=O)s2)cs1 (stereo not given)
inactive: [1] | [2] | [3] | [4] | [5] | [7]

COc1cc(Cc2cnc(N)nc2N)cc(OC)c1OC
inactive: [1] | [2] | [3] | [4] | [14] | [6]

O=C(O)CN(CCN(CC(=O)O)CC(=O)O)CC(=O)O
inactive: [1] | [2] | [3] | [4] | [5] | [6] | [8] | [9]

Cc1ccccc1C#N
inactive: [1] | [2] | [3] | [4] | [14]

COc1cc(/C=C/c2ccccc2)oc(=O)c1
inactive: [1] | [2] | [3] | [4] | [5] | [7]

CC(C)(c1ccc(Oc2ccc3c(c2)C(=O)OC3=O)cc1)c1ccc(Oc2ccc3c(c2)C(=O)OC3=O)cc1
inactive: [1] | [2] | [3] | [4] | [14]

O=C(c1ccccc1O)c1ccccc1O
inactive: [1] | [2] | [3] | [4] | [5] | [7]
